These results are taken from PubChem BioAssay.

The nature of assay [1]: sensitizers of A549 cells to miR-34 induction, primary screen, imaging, A549 dox-inducible miR-34, nuclei and caspase counts (AID 1347080;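 active means compounds whose cell count with miR-34 switched on is under 0.7 times the count with it off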). To be noted: A549 miR-34 inducible, Hoechst nuclei count, 48 h.
Assay [2] in a line: survival rescue of mitochondrial mutant cells in low glucose, primary screen, MELAS cybrids, Rieske KO mouse fibroblasts, CellTiter-Glo (AID 1508586).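 Further: z relative to plate mean and SD of compound and empty wells.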 For orientation: Cellular ATP, detected with luciferase, serves as a proxy for viable cell number.
Setting [3] is: stronger effect = lower value, cell number ratio, induced over uninduced.
[4] abbreviates: measured here: relative caspase fold change +Dox/-Dox.
Where [5] appears, read: measured here: total cells with miR-34 induction, stronger effect = lower value.
The mark [6] stands for this setting: measured here: total cells without miR-34 induction.
Setting [7] is: MELAS cybrid survival, CellTiter-Glo 48 h, stronger effect = higher value.
Where [8] appears, read: Rieske KO mouse fibroblast survival, CellTiter-Glo 72 h.

Activity calls are given as the source filed them.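 How the source made its calls, unless noted: active means mean z-score across replicates of 1.96 or higher in either the MELAS or the Rieske mutant cell line; inactive means the rest.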 *1 amine or outer side, *2 acyl side, *3 side chain or, on linkers, in order; H or OH if unused. Where a SMILES comes first, the peptide text is derived from it. Bridges are numbered along the chain shown (N, C = ends). [ ]: non-standard residue; d: D form. The star is where a group is joined. ξ: configuration not given here. pTerphenylCO(4''-OnC5H11) = CCCCCOc1ccc(-c2ccc(-c3ccc(C(=O)*)cc3)cc2)cc1; ξOrn(4,5-diOH) = O=C(C(CC(O)C(O)N[*:3])N[*:1])[*:2]; ξhTyr(βξ-OH,γξ-OH) = NC(C(=O)O)C(O)C(O)c1ccc(O)cc1; ξPro(3ξ-OH,4ξ-Me) = CC1CNC(C(=O)O)C1O; Hyp = O=C(O)[CH]1C[CH](O)CN1
Further: test concentration not given here.

In the case of `CC1(C)SC2C(NC(=O)C(C(=O)O)c3ccsc3)C(=O)N2C1C(=O)O` (stereo not given), the fold change in assay [1] (setting [3]) is 0.763 (inactive); in assay [1] (setting [4]) it was 0.814. In addition, the cell count in assay [1] (setting [5]) was found to be 7330; in assay [1] (setting [6]), 9600. Moreover, the results for the z-score in assay [2] (setting [7]) and in assay [2] (setting [8]) were -0.203 (inactive) and -0.146, respectively.

On to `COc1cc(C2c3cc4c(cc3C(OC3OC5COC(c6cccs6)OC5C(O)C3O)C3COC(=O)[C@H]23)OCO4)cc(OC)c1O` (stereo not given in full), for which the values for the fold change in assay [1] (setting [3]) and in assay [1] (setting [4]) were 1.06 (inactive) and 0.936, respectively. For the same molecule, the cell count stood at 1550 in assay [1] (setting [5]) and 1460 in assay [1] (setting [6]). The z-score is 0.486 (inactive) in assay [2] (setting [7]) and 0.638 in assay [2] (setting [8]).

As for `CC1OC(Oc2c(-c3cc(O)c(O)c(O)c3)oc3cc(O)cc(O)c3c2=O)C(O)C(O)C1O` (stereo not given), the fold change is 0.976 (inactive) in assay [1] (setting [3]) and 1.01 in assay [1] (setting [4]). The figures for the cell count in assay [1] (setting [5]) and in assay [1] (setting [6]) were 8230 and 8430, respectively. Further, the z-score is -0.43 (inactive) in assay [2] (setting [7]) and -0.277 in assay [2] (setting [8]).

For `CCOc1ccccc1OC(c1ccccc1)[C@H]1CNCCO1` (stereo not given in full), the fold change in assay [1] (setting [3]) was 0.858 (inactive); in assay [1] (setting [4]), 1.73. Moreover, the figures for the cell count in assay [1] (setting [5]) and in assay [1] (setting [6]) were 8800 and 10300, respectively. Besides, the z-score is -0.71 (inactive) in assay [2] (setting [7]) and -0.166 in assay [2] (setting [8]).

On to `CC(C)(O)CCC(O)[C@](C)(O)C1CC[C@@]2(O)C3=CC(=O)[C@@H]4CC(O)C(O)C[C@]4(C)[C@@H]3CC[C@]12C` (stereo not given in full), for which the fold change in assay [1] (setting [3]) is 0.992 (inactive); in assay [1] (setting [4]) it was 0.932. The figures for the cell count in assay [1] (setting [5]) and in assay [1] (setting [6]) were 10200 and 10300, respectively. For the same molecule, the z-score was -0.354 (inactive) in assay [2] (setting [7]) and 0.685 in assay [2] (setting [8]).

As for `CON=C(C(=O)NC1C(=O)N2C(C(=O)OCOC(=O)C(C)(C)C)=C(C=Cc3scnc3C)CS[C@H]12)c1csc(N)n1` (stereo not given in full), the fold change in assay [1] (setting [3]) was 0.852 (inactive); in assay [1] (setting [4]) it was 0.561. The cell count in assay [1] (setting [5]) stood at 7580; in assay [1] (setting [6]) it was 8900. Also, the z-score in assay [2] (setting [7]) is -0.26 (inactive); in assay [2] (setting [8]) it was 0.818.

Consider `OCC1OC(c2ccc(Cl)c(Cc3ccc(OC4CCOC4)cc3)c2)C(O)C(O)C1O` (stereo not given), for which the fold change in assay [1] (setting [3]) was 0.997 (inactive); in assay [1] (setting [4]), 0.234. For the same molecule, the cell count was found to be 8710 in assay [1] (setting [5]) and 8730 in assay [1] (setting [6]). Further, the figures for the z-score in assay [2] (setting [7]) and in assay [2] (setting [8]) were -0.39 (inactive) and -0.293, respectively.

Take `CC(NC(=O)C(O)C(C)C)C(=O)NC1C(=O)N(C)CCc2ccccc21` (stereo not given): the fold change is 0.932 (inactive) in assay [1] (setting [3]) and 0.791 in assay [1] (setting [4]). The cell count in assay [1] (setting [5]) stood at 7480; in assay [1] (setting [6]), 8020. Also, the z-score in assay [2] (setting [7]) is -0.185 (inactive); in assay [2] (setting [8]), -1.14.

Consider `O=C1NC(=O)C(=Cc2ccc3c(c2)OC(F)(F)O3)S1`, for which the fold change in assay [1] (setting [3]) is 0.912 (inactive); in assay [1] (setting [4]) it was 0.633. Also, the cell count in assay [1] (setting [5]) turned out to be 8930; in assay [1] (setting [6]), 9790. Besides, the z-score was -0.318 (inactive) in assay [2] (setting [7]) and -0.248 in assay [2] (setting [8]).

With `CC(=O)O[C@]1(C(C)=O)CC[C@H]2[C@@H]3C[C@H](C)C4=CC(=O)C=C[C@]4(C)[C@@]3(F)[C@H](O)C[C@@]21C`, the fold change was 0.862 (inactive) in assay [1] (setting [3]) and 1.9 in assay [1] (setting [4]). Besides, the cell count is 5370 in assay [1] (setting [5]) and 6240 in assay [1] (setting [6]). Further, the z-score is -0.0969 (inactive) in assay [2] (setting [7]) and -0.184 in assay [2] (setting [8]).

Turning to `O=C(CCCS)NC1CCN(C(=O)COc2ccc(Cl)cc2Cl)CC1`, the results for the fold change in assay [1] (setting [3]) and in assay [1] (setting [4]) were 0.885 (inactive) and 0.313, respectively. Further, the cell count amounted to 7910 in assay [1] (setting [5]) and 8940 in assay [1] (setting [6]). The z-score in assay [2] (setting [7]) is -0.37 (inactive); in assay [2] (setting [8]), 1.05.

Take `CC(=O)[C@H]1CC[C@H]2[C@@H]3C=CC4=CC(=O)CC[C@@]4(C)[C@H]3CC[C@]12C`: the values for the fold change in assay [1] (setting [3]) and in assay [1] (setting [4]) were 0.894 (inactive) and 0.952, respectively. Further, the figures for the cell count in assay [1] (setting [5]) and in assay [1] (setting [6]) were 7680 and 8580, respectively. For the same molecule, the z-score in assay [2] (setting [7]) was -0.0223 (inactive); in assay [2] (setting [8]), -0.212.

In the case of `CCNC(=O)C1OC(n2cnc3c(N)nc(NCCc4ccc(CCC(=O)O)cc4)nc32)C(O)C1O` (stereo not given), the fold change in assay [1] (setting [3]) is 1.01 (inactive); in assay [1] (setting [4]), 0.733. In addition, the cell count came to 7450 in assay [1] (setting [5]) and 7360 in assay [1] (setting [6]). The results for the z-score in assay [2] (setting [7]) and in assay [2] (setting [8]) were 0.177 (inactive) and -0.329, respectively.

Regarding `Nc1nccc2c1ncn2C1C=C(CO)C(O)C1O` (stereo not given), the fold change is 0.968 (inactive) in assay [1] (setting [3]) and 0.366 in assay [1] (setting [4]). Moreover, the values for the cell count in assay [1] (setting [5]) and in assay [1] (setting [6]) were 4640 and 4800, respectively. Besides, the z-score in assay [2] (setting [7]) was -0.724 (inactive); in assay [2] (setting [8]), -1.41.

On to `CCCCCOc1ccc(-c2ccc(-c3ccc(C(=O)NC4CC(O)C(O)NC(=O)C5C(O)C(C)CN5C(=O)C(C(C)O)NC(=O)C(C(O)C(O)c5ccc(O)cc5)NC(=O)C5CC(O)CN5C(=O)C(C(C)O)NC4=O)cc3)cc2)cc1` (stereo not drawn) ({pTerphenylCO(4''-OnC5H11)}-[ξOrn(4,5-diOH)]T[Hyp][ξhTyr(βξ-OH,γξ-OH)]T[ξPro(3ξ-OH,4ξ-Me)]; lactam 1-C; configuration not given here), for which the fold change is 0.963 (inactive) in assay [1] (setting [3]) and 0.515 in assay [1] (setting [4]). For the same molecule, the results for the cell count in assay [1] (setting [5]) and in assay [1] (setting [6]) were 5590 and 5810, respectively. The values for the z-score in assay [2] (setting [7]) and in assay [2] (setting [8]) were 0.0456 (inactive) and -0.136, respectively.

Consider `CN(C)C(CCOc1cccc2ccccc12)c1ccccc1` (stereo not given), for which the fold change in assay [1] (setting [3]) was 0.873 (inactive); in assay [1] (setting [4]), 1.7. Further, the cell count was 6850 in assay [1] (setting [5]) and 7850 in assay [1] (setting [6]). Moreover, the z-score in assay [2] (setting [7]) was -0.416 (inactive); in assay [2] (setting [8]), 0.392.

Turning to `CCCCNc1ncc(C(=O)NCc2ccc(-n3ccnc3)cc2)c(NC2CCC(O)CC2)n1` (stereo not given), the results for the fold change in assay [1] (setting [3]) and in assay [1] (setting [4]) were 1.3 (inactive) and 0.249, respectively. Further, the cell count came to 2450 in assay [1] (setting [5]) and 1880 in assay [1] (setting [6]). The z-score in assay [2] (setting [7]) is 5.49 (active); in assay [2] (setting [8]) it was -1.88.

Regarding `CCN(CC)CCN(Cc1ccc(-c2ccc(C(F)(F)F)cc2)cc1)C(=O)Cn1c(SCc2ccc(F)cc2)nc(=O)c2c1CCC2`, the fold change in assay [1] (setting [3]) was 0.577 (active); in assay [1] (setting [4]), 1.58. In addition, the cell count was 1110 in assay [1] (setting [5]) and 1920 in assay [1] (setting [6]). Also, the z-score is -0.397 (inactive) in assay [2] (setting [7]) and -1.15 in assay [2] (setting [8]).

Regarding `CCOc1nc2cccc(C(=O)O)c2n1Cc1ccc(-c2ccccc2-c2noc(=O)[nH]2)cc1`, the fold change in assay [1] (setting [3]) is 0.988 (inactive); in assay [1] (setting [4]), 0.55. Also, the values for the cell count in assay [1] (setting [5]) and in assay [1] (setting [6]) were 8580 and 8680, respectively. Besides, the z-score in assay [2] (setting [7]) was -0.267 (inactive); in assay [2] (setting [8]), -0.0268.

For `CCOC(=O)N1c2ccc(C(F)(F)F)cc2C(N(Cc2cc(C(F)(F)F)cc(C(F)(F)F)c2)C(=O)OC)CC1CC` (stereo not given), the fold change was 0.939 (inactive) in assay [1] (setting [3]) and 0.794 in assay [1] (setting [4]). In addition, the cell count in assay [1] (setting [5]) was determined as 8370; in assay [1] (setting [6]), 8920. Moreover, the values for the z-score in assay [2] (setting [7]) and in assay [2] (setting [8]) were -0.304 (inactive) and 0.988, respectively.
